Data from PubChem BioAssay (NCI).
About 79,000 compounds went through this panel and 15% of them were active in at least one assay; those are over-represented in the sample as a whole. A number with no mark means an inactive call. Active and inactive are the calls of the source. Rule as the data show it: active = growth inhibition above about 70%; inactive = the rest.

How the values were obtained:
[1] = NCI Yeast Anticancer Drug Screen. Data for the rad50 strain (AID 155);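 also: 0% = growth of vehicle-only cultures of the same strain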; settings: S. cerevisiae rad50 strain growth inhibition; at 50.0 µM; active compounds read high
Method in brief: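 DNA repair mutant yeast, compound exposure, growth read-out; inhibition is taken relative to vehicle.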

[2] = NCI Yeast Anticancer Drug Screen. Data for the mec2-1 strain (AID 157); settings: S. cerevisiae mec2-1 strain, at 50.0 µM, active compounds read high
Method in brief: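 Strain: mec2-1 (DNA repair/cell cycle alteration). Compound exposure, then growth measured; inhibition expressed relative to vehicle.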

[3] = NCI Yeast Anticancer Drug Screen. Data for the sgs1 mgt1 strain (AID 161);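 also: 0% = growth of cultures given vehicle only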; settings: S. cerevisiae sgs1 mgt1 strain, at 50.0 µM, active compounds read high
Method in brief: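 Inhibition of yeast growth, normalised to vehicle-treated controls, is reported for a strain bearing genetic alterations in DNA damage repair.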

[4] = NCI Yeast Anticancer Drug Screen. Data for the cln2 rad14 strain (AID 165);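 also: 0% = growth equal to vehicle treated cultures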; settings: S. cerevisiae cln2 rad14 strain, at 50.0 µM, active compounds read high
Method in brief: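 Compounds are applied to the cln2 rad14 yeast strain, and growth is then compared with that of vehicle-treated cultures to give inhibition.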

[5] = NCI Yeast Anticancer Drug Screen. Data for the bub3 strain (AID 167); settings: S. cerevisiae bub3 mutant strain, at 50.0 µM, active compounds read high
Method in brief: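 In this screen, a yeast mutant lacking normal mitotic checkpoint function is challenged with compound. Relative growth versus vehicle gives the inhibition value.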

[6] = NCI Yeast Anticancer Drug Screen. Data for the mlh1 rad18 strain (AID 175); settings: S. cerevisiae mlh1 rad18 strain growth inhibition; at 50.0 µM; active compounds read high
Method in brief: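 Read-out is yeast growth inhibition, calculated against vehicle-only controls. The compound was applied to a strain engineered with DNA damage repair alterations.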

Row | SMILES | growth inhibition [1] | growth inhibition [2] | growth inhibition [3] | growth inhibition [4] | growth inhibition [5] | growth inhibition [6]
1 | Clc1ccc(C=Nc2ccc3c(c2)Cc2ccccc2-3)c(Cl)c1 | -5.15% | -33.6% | -21.6% | -3.85% | -35.2% | -2.4%
2 | COC(=O)C1C(=O)N(C)c2cc(C)c(C)cc2C1(C)C (configuration not stated) | 7.55% | -9.4% | 1.6% | 5.8% | 24.9% | -3.9%
3 | CCN(CC)C1=C(C)S(=O)(=O)C1c1ccc(C)cc1 (configuration not stated) | -9.1% | -12.6% | -8.85% | 5.6% | -13.4% | -2.15%
4 | CC(C)NC(=O)c1ccccc1-[s+]1c2ccccc2c(=O)n1C(C)C (configuration not stated) | 22% | 1.15% | -11.7% | 3.9% | -2.95% | 9.3%
5 | O=C(/C(=C/c1ccc(Cl)cc1)c1ccccc1)c1ccccc1 | 9.2% | -28.4% | 6.45% | 13.9% | -21.1% | -2.75%
6 | CCN(CC)CCC(=O)c1cnc(-c2ccccc2)nc1C | 7.35% | 35.1% | 38.7% | 2.5% | 17.5% | 20.1%
7 | CC(=O)OC(C(=O)O)C(OC(C)=O)C(OC(C)=O)C(=O)O (configuration not stated) | 21.5% | 19.2% | 13.8% | -5.85% | 5.7% | 8.4%
8 | CN(C)CCn1cnc2sc3ccccc3c21 | -8.35% | -15.5% | -23.8% | 24% | -6.35% | -23.8%
9 | NCCC(=O)OC1CCCc2c(O)c3c(c(O)c21)C(=O)c1ccccc1C3=O (configuration not stated) | 98.8% (active) | 99.4% (active) | 99.4% (active) | 98.9% (active) | 98.8% (active) | 99.2% (active)
10 | Cc1cc(C)c(CCC(=O)O)c(C)c1 | 6.95% | 4.8% | -0.3% | 6.6% | -7.1% | -1.25%
11 | CCOC(=O)C(O)C(O)C(O)C(O)C(=O)OCC (configuration not stated) | 5.6% | -8.15% | 1.9% | -2.35% | -7.7% | -8.75%
12 | O=[N+]([O-])c1ccc(N=Cc2ccccc2O)cc1 | -19.7% | -8.05% | -23.6% | 4.3% | 8.05% | -6.9%
13 | CSSC(SC)SC | 31.9% | -7.85% | 13.6% | -21.1% | -11.6% | 29.6%
14 | CCCCCCCCCCCCCC(=O)Cl | -52.4% | -4% | -47.2% | -39.9% | -65.5% | -104%
15 | O=c1ccc2c(-c3ccccc3O)c3ccc(O)cc3oc-2c1 | 91.8% (active) | 78.4% (active) | 85% (active) | 86.9% (active) | 88.5% (active) | 95.5% (active)
16 | N#CC1CNCCC1=N (configuration not stated) | -5.75% | -3.2% | 13.4% | -1.1% | -1.55% | -6.8%
17 | COc1cc2ccccc2ccc1=O | 13.4% | 7.95% | -6.45% | -3.55% | 13.6% | 4.5%
18 | Cc1nccc2scc(S(=O)(=O)O)c12 | 22.6% | 10.5% | 12.1% | -12.8% | -13.7% | 22.7%
19 | CC(=O)CC(=O)Nc1ccc(Cl)cc1 | -2.75% | -27.9% | 12.2% | 3.85% | -5.55% | 8.45%
20 | Cc1ccc(C)c(CNC(=O)Nc2ccccc2Cl)c1 | 12.4% | -14.3% | -22.8% | 6.75% | 5.35% | -18.2%
21 | CN(C)CCC1(C2=CCCC2)CC/C(=C\c2ccc3c(c2)OCO3)C1=O (configuration not stated) | 4.85% | -13.7% | -22.2% | 16.4% | -2.55% | 17.5%

Row | SMILES | growth inhibition [1] | growth inhibition [2] | growth inhibition [3] | growth inhibition [4] | growth inhibition [5] | growth inhibition [6]
22 | CCOC(=O)c1nnsc1NC(=O)Nc1ccc(Cc2ccc(NC(=O)Nc3snnc3C(=O)OCC)cc2)cc1 | -14.3% | 8.25% | 12.2% | 18.3% | 5.45% | 10.3%
23 | CCC(=O)/C=C/c1ccccc1 | -1.55% | -14.2% | -22.1% | -23.9% | -34.5% | -47.6%
24 | CCCCCCCCCCCCCC(=O)Oc1ccc2ccccc2c1 | -4.05% | 3.5% | -3.85% | 5.7% | -10.1% | 8.7%
25 | O=S(=O)(O)c1cc[n+]([O-])cc1 | 1.6% | 12.7% | -2.8% | 32.5% | 11.8% | -8.65%
26 | Nc1c(N=Nc2ccc(S(=O)(=O)O)cc2)cc2c3c(cccc13)CC2 | 11.3% | 2.35% | 20.6% | 8.65% | -39.5% | 2.4%
27 | C(=C\c1cc(-c2ccc3ccccc3n2)nc2ccc3ccccc3c12)/c1ccc2ccccc2n1 | 9.7% | -1.4% | 26.9% | 28.9% | 25.5% | -11.2%
28 | CCOC(=O)CON | -7.35% | 1.9% | -7.45% | -51% | -12.4% | -5.8%
29 | CNC(=S)N(C)c1ccccc1 | 0.6% | -9.85% | -15.9% | -57.4% | 8.05% | -23.3%
30 | O=C1NC(=O)C2C1C1C=C3c4ccccc4N(c4ccccc4)C32[C@H]2C(=O)NC(=O)[C@@H]12 (some centres not stated) | -3.4% | -13.2% | 7.15% | 24.9% | 17.4% | -4.9%
31 | Cc1cc2oc3ccccc3c(=O)c2c(C)c1Cl | -18.1% | 5.1% | -9.65% | -3.1% | 10.4% | -3.6%
32 | CC(=O)OCN(C)N=Nc1ccc(C(C)=O)cc1 | -4.6% | -11.3% | -27.8% | -22.7% | 20.9% | 5.45%
33 | COC(=O)C12C3C4C1C1C2C3C41C(=O)OC(C)(C)C (configuration not stated) | 18% | 1.35% | 9.2% | 4.5% | 23.9% | 15.2%
34 | COc1ccccc1NC(=O)CC(=O)n1nc(C)c(N=Nc2ccccc2C(=O)O)c1C | -12.6% | -25.3% | -17.6% | -14.9% | -15.8% | -9.5%
35 | O=c1/c(=C/c2ccc3c(c2)OCO3)sc2nnc(-c3ccco3)n12 | 1.85% | -30.1% | 17.9% | 20.6% | -19.9% | -3.35%
36 | CCOc1ccc(C(=O)C=O)cc1 | 11.6% | -5.65% | 11.4% | -0.7% | 9.55% | 27.2%
37 | COc1ccc(C(=O)OC2CCCN(C(=O)c3ccc(OC)cc3)C2)cc1 (configuration not stated) | 0.75% | 2.5% | 0.8% | 0.8% | 10.7% | -5.55%
38 | COc1ccc2[nH]c(C)cc2c1CN | -0.65% | -14.3% | 15.1% | -24.9% | -20.2% | 26.4%
39 | CC(=O)Oc1cc(I)cc(C(=O)O)c1 | -10% | 9.85% | -1.05% | -9.15% | 3.3% | -10.4%
40 | COc1cc2c(c(OC)c1OC)-c1ccc(SC)c(=O)cc1[C@@H](NC(=O)NCCCl)CC2 | 1.1% | -16.8% | -18.1% | 4.6% | -28.4% | -10.2%
41 | O=C/C=C/N=c1ccn(O)cc1 | 8.65% | 3.45% | 3.05% | -2.1% | 4.25% | 2.1%
42 | Brc1ccc(Br)nc1 | -7.6% | -4.65% | -10.1% | 8.05% | -10.1% | -12.9%
